Rows were chosen to be rich in hits. Some 1% of all compounds tested hit in one or more screens of this group.
TcdB inh – TcdB glycohydrolase inhibitors, primary screen, biochemical, single point, plate reader; Toxin B (Clostridioides difficile), P18177; TcdB glycohydrolase enzymatic assay; inhibition, % at 9.99 µM; 350,000 compounds, 0.24% hits; AID 652162, 2013; in the data active = inhibition above about 10%
Target sequence (P18177 whole entry, looked up): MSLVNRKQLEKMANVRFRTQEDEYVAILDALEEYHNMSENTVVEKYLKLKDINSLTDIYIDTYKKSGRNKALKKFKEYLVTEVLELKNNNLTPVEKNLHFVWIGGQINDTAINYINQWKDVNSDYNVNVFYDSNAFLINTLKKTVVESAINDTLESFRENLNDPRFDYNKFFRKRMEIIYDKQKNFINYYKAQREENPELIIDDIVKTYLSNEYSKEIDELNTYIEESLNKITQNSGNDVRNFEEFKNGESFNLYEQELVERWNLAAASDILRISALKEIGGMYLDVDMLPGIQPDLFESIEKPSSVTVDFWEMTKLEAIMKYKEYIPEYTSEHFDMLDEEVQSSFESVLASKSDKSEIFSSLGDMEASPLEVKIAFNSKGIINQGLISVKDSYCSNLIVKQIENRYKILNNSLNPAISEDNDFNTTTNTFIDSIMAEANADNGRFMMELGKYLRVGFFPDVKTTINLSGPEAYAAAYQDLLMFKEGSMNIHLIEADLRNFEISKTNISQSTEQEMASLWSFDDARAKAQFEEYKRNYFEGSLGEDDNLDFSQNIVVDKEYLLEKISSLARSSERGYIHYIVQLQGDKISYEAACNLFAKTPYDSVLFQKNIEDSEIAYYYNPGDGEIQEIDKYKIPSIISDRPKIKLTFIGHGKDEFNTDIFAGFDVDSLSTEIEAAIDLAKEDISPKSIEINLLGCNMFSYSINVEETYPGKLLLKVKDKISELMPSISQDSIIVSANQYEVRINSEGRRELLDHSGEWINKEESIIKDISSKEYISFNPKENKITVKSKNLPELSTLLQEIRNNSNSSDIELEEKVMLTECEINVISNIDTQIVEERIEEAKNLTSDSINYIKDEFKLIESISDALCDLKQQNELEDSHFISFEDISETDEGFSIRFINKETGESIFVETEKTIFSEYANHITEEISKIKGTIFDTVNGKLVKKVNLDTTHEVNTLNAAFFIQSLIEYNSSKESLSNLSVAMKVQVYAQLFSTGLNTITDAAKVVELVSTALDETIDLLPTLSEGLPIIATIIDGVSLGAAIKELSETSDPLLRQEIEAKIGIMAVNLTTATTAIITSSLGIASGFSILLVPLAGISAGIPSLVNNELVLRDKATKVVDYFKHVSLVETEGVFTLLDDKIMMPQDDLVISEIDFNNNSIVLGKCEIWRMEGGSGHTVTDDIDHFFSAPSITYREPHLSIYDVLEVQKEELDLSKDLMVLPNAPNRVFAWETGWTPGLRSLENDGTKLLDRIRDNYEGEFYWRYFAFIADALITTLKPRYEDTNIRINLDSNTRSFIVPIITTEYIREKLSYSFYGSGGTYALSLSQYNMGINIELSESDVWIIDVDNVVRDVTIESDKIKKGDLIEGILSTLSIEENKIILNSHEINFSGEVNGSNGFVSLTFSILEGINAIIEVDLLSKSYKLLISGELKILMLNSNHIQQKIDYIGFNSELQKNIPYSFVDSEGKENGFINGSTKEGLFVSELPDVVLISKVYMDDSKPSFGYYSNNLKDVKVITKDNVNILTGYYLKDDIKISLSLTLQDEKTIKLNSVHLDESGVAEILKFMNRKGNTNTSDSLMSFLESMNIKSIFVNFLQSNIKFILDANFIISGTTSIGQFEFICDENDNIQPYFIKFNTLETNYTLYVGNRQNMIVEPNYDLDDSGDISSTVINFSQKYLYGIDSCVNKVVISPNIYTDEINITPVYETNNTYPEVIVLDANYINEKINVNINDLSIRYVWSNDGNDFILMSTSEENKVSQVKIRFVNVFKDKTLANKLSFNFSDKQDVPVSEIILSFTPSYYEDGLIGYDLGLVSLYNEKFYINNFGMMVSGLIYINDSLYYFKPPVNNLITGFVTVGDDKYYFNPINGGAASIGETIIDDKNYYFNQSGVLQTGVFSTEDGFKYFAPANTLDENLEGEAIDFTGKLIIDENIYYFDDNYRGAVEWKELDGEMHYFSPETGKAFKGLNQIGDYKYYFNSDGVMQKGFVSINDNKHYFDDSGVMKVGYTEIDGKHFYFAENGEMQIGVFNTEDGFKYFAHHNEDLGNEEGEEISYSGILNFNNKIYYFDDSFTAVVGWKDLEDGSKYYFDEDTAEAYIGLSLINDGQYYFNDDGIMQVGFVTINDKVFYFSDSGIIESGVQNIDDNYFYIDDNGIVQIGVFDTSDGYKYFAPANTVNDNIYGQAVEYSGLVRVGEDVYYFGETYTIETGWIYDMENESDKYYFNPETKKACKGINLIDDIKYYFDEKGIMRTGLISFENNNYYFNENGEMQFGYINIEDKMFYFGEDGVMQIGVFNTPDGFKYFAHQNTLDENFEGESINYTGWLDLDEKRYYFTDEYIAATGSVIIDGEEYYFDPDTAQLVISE
Mtb BioA inh – M. tuberculosis BioA enzyme inhibitors, primary screen, biochemical, plate reader, single point, HTS; inhibition, % at 9.99 µM; 7,8-diaminopelargonic acid synthase BioA (Mycobacterium tuberculosis); purified M. tuberculosis BioA enzyme; AID 602481, 2012; 360,000 compounds, 0.096% hits; in the data active = inhibition above about 40%; inconclusive = no clear call, values can overlap the other calls
Mtb hypoxia inh – PubChem AID 1159583; M. tuberculosis hypoxia-regulated fluorescent reporter, fluorescence; fluorescence inhibition, % (concentration not given with the values); 300,000 compounds, 0.1% hits; in the data active = fluorescence inhibition mostly above about 23%, no sharp cut-off; inactive = mostly below about 17%
PriA SSB inh – inhibitors of Klebsiella pneumoniae PriA binding to SSB C-terminal tail, primary screen, biochemical, AlphaScreen | 430,000 compounds, 0.6% hits | PriA–SSB C-terminal tail interaction (Klebsiella pneumoniae) | AlphaScreen SSBct-PriA binding, biotinylated peptide | AID 1272365, 2023 | inhibition, % at 33 µM; in the data active = inhibition mostly above about 37%, no sharp cut-off; inactive = mostly below about 20%
FadD28 binding – inhibitors of FadD28 bisubstrate probe binding, primary screen, biochemical, fluorescence polarization, single point; Mycobacterium tuberculosis FadD28 fatty-acid-AMP ligase; inhibition, % at 12.5 µM; 360,000 compounds, 0.22% hits; in the data active = inhibition above about 8.5%, passing the limit was not always enough; inconclusive = no clear call, values can overlap the other calls
PrP UTR inh – inhibition of PrP 5' UTR reporter expression; cell-based PrP 5' UTR mRNA reporter, plate reader; inhibition, % (concentration not given with the values); 340,000 compounds, 0.35% hits; in the data active = inhibition above about 52%
Hits are given with their value; i = inactive; ? = inconclusive; nt = no result given; ! = a repeat was not active.

SMILES	TcdB inh	Mtb BioA inh	Mtb hypoxia inh	PriA SSB inh	FadD28 binding	PrP UTR inh
Clc1ccc2[nH]c3c(NCCN4CCOCC4)ncnc3c2c1	nt	i	nt	i	i	i
CCC1(c2ccc(Cl)cc2)NC(=S)N(c2ccccc2)N1 (stereo unspecified)	i	i	i	i	i	i
CCNC(=S)NN=C(C)c1cccc([N+](=O)[O-])c1	nt	nt	i	i	nt	nt
C[C@H]1CN([C@@H](C)CO)C(=O)Cc2cc(NC(=O)Cn3cnnn3)ccc2O[C@H]1CN(C)Cc1ccc2c(c1)OCO2	i	i	nt	nt	nt	nt
Cc1ccc(O)c(C(=O)c2cnc3c(c2)COc2ccc(C)cc2-3)c1	nt	i	nt	39.4	i	i
CCc1csc(N2[C@@H](C#N)[C@@H](c3ccccc3-c3ccc(F)cc3)[C@@H]2CO)n1	i	nt	nt	nt	nt	nt
COc1cc(C2CC=C(C(=O)O)CN2S(=O)(=O)c2ccc(C)cc2)cc(OC)c1OC (stereo unspecified)	nt	nt	i	nt	nt	nt
O=C(Nc1nc2ccc(F)cc2s1)C1=COCCO1	i	i	i	i	i	i
CC(=NO)C1(C)N(O)C(C)(C)C(c2ccc(F)cc2)=[N+]1[O-] (stereo unspecified)	nt	nt	i	i	nt	nt
CC(=O)c1ccc(N2CCN(C(=O)c3ccco3)CC2)c(F)c1	nt	i	nt	i	i	i
CSC(=NC#N)N1CCN(c2ccc(Cl)cc2)CC1	nt	i	i	i	i	i
CCOc1ncccc1C(=O)Nc1cc2c(cc1Br)OCCO2	i	i	35.8	i	i	i
O=C(Nc1ccc(Br)cc1)c1cccnc1N1CCOCC1	nt	nt	i	i	i	i
CS(=O)(=O)c1ccc(C(=O)Nc2nnc(Cc3cccs3)o2)cc1	nt	nt	nt	64.0	nt	nt
O=C(O)c1cc(NCc2ccccc2C(F)(F)F)ccc1N1CCOCC1	nt	i	i	i	i	i
N#CC(=NNc1ccc([N+](=O)[O-])cc1)C(=N)N1CCCCC1	nt	nt	42.0	i	nt	nt
O=C(O)c1cc(O)c2c(c1)[C@H]([C@H]1c3cc(C(=O)O)cc(O)c3C(=O)c3c(O[C@@H]4O[C@H](CO)[C@@H](O)[C@H](O)[C@H]4O)cccc31)c1cccc(OC3O[C@H](CO)[C@@H](O)[C@H](O)[C@H]3O)c1C2=O (stereo partly specified)	i	i	nt	i	29.2	i
Cc1cc(N2CCN(c3ccc([N+](=O)[O-])c4cccnc34)CC2)c2ccccc2n1	nt	nt	i	i	i	i
CC(C)Cn1nc(C(=O)Nc2cccc(S(=O)(=O)N3CCCC3)c2)c2ccccc2c1=O	i	i	i	i	i	i
O=[N+]([O-])c1cc(Cl)ccc1Nc1ccccc1	nt	i	i	89	?	i
O=C(CCNC(=O)c1ccccc1Cl)N/N=C\c1ccc(O)cc1	15.1	i	nt	nt	i	i
Nc1c(Cl)ncnc1NN=Cc1ccccn1	nt	nt	i	110	nt	nt
N#Cc1c(-c2ccccc2)c(-c2ccccc2)nn(CC(=O)NNC(=O)Nc2ccc(Cl)c(Cl)c2)c1=O	nt	i	i	52.0	16.9	i
COC(=O)c1ccc2c(=O)n(CC(=O)NCC(C)C)c(=S)[nH]c2c1	nt	nt	nt	i	nt	nt
COc1ccc(Cn2c(SCc3cc(C)ccc3C)nc3cc(OC)c(OC)cc3c2=N)cc1	nt	i	nt	i	i	i
SMILES	TcdB inh	Mtb BioA inh	Mtb hypoxia inh	PriA SSB inh	FadD28 binding	PrP UTR inh
O=C(NC1CC1)c1cccc2c1C(=O)c1ccc(N3CCC(N4CCCCC4)CC3)cc1S2(=O)=O	i	i	nt	nt	i	nt
C[C@]12CCC(O)CC1CCC1C2CC[C@]2(C)C(C3=CC(=O)OC3)CC[C@]12O (stereo partly specified)	nt	nt	i	nt	nt	nt
C[C@@H]1CN([C@@H](C)CO)C(=O)c2cc(NC(=O)NC3CCCCC3)ccc2O[C@@H](C)CCCCO[C@@H]1CN(C)C(=O)CCC(F)(F)F	i	i	nt	nt	nt	nt
O=C(C[C@H](Sc1cccc2cccnc12)c1ccc(OC(F)F)cc1)c1ccco1	nt	nt	nt	83.0	nt	nt
COc1ccc(NC(=O)Cc2csc(NC(=O)Nc3ccccc3OC)n2)cc1	i	i	nt	nt	i	nt
Cc1cc(C)c(S(=O)(=O)N2CCCCC2C(=O)O)c(C)c1 (stereo unspecified)	12.9	nt	i	i	i	i
Nc1cc(N)nc(SCC(=O)NCc2ccc3c(c2)OCO3)n1	i	i	i	i	i	i
CCN1CCN(S(=O)(=O)c2ccc3[nH]c(=O)oc3c2)CC1	19	i	i	i	i	i
O=C(CCc1ccccc1)NC(=S)Nc1ccccc1[N+](=O)[O-]	i	i	i	38.8	i	i
CC12CCC(C(=O)NNc3ccccc3)(OC1=O)C2(C)C (stereo unspecified)	i	i	i	i	i	i
O=C(NCCO)c1ccc2nc(-c3ccco3)c(-c3ccco3)nc2c1	nt	i	i	i	12.9	i
COc1cc(NS(=O)(=O)c2ccc(Nc3nc(-c4cccc([N+](=O)[O-])c4)cs3)cc2)nc(OC)n1	i	i	i	i	17.1	i
COC(=O)C[C@@H]1CC[C@@H]2[C@H](COC[C@H](O)CN2C(=O)Nc2ccccc2OC)O1	13.2	i	nt	nt	nt	nt
CC1CC(=NNc2ccc(S(N)(=O)=O)cc2[N+](=O)[O-])CC(C)(C)C1 (stereo unspecified)	nt	nt	i	51.9	nt	nt
O=S(=O)(Nc1ccc(-c2ccc3nnc(-c4cccs4)n3n2)cc1)c1ccccc1	nt	nt	nt	i	nt	nt
O=C(NCC[C@@H]1CC[C@@H](NS(=O)(=O)c2ccc(F)cc2)[C@H](CO)O1)c1ccc2c(c1)OCO2	i	i	nt	nt	nt	nt
CCC(=O)Nc1ccc2c(c1)OC[C@@H](C)N(C(=O)NC(C)C)C[C@H](C)[C@@H](OC)CN(C)C2=O	i	i	nt	nt	nt	nt
O=C(Cc1c(F)cccc1Cl)NNC(=O)c1ccco1	i	i	i	i	i	i
O=C(Nc1nnc(SCc2ccc(F)cc2)s1)c1csnn1	nt	nt	nt	i	nt	nt
CCOc1ccc(-c2nc(C#N)c(N3CCCCC3)o2)cc1	nt	nt	nt	93.6	nt	nt
Cc1ccc(-c2nc3ccccn3c2NCc2ccc3c(c2)OCO3)cc1	nt	i	i	45	i	i
C=CCn1cc(C=NNc2nc3ccccc3[nH]2)c2ccccc21	nt	nt	i	61	nt	nt
Cc1ccc(-n2nnnc2SCC(=O)c2c(N)n(C3CC3)c(=O)[nH]c2=O)cc1C	i	i	i	i	i	i
Cc1nc(NC(=O)c2ccc(N3CCCCC3)nn2)sc1C(=O)N(C)C	nt	nt	nt	48.0	nt	nt
CCC(=O)Nc1ccc2c(c1)OC[C@@H](C)N(C(=O)NC(C)C)C[C@@H](C)[C@@H](OC)CN(C)C2=O	18	i	nt	nt	nt	nt
SMILES	TcdB inh	Mtb BioA inh	Mtb hypoxia inh	PriA SSB inh	FadD28 binding	PrP UTR inh
COc1ccccc1Oc1cn[nH]c1-c1ccc(O)cc1O	19.3	nt	i	i	i	i
CN(C1CC1)S(=O)(=O)c1ccc(C(=O)Nc2nnc(Cc3cccs3)o2)cc1	nt	nt	nt	74.0	nt	nt
Cc1nnc(NCc2ccncc2)c2ccccc12	nt	i	i	i	i	i
COc1ccccc1C1=NN(C(=S)Nc2ccccc2)C(c2ccco2)C1 (stereo unspecified)	nt	i	i	39.0!	i	i
CC(C)C(=O)Nc1ccc2c(c1)C(=O)N(C)[C@H]1CC[C@@H](CC(=O)NCc3ccccc3)O[C@H]1CO2	i	i	nt	nt	nt	nt
CC(C)Cn1c(N2CCN(C(=O)c3cccs3)CC2)nc2ccccc21	nt	nt	i	i	i	i
Cc1nn(-c2ccccc2)c(C)c1C=NNc1nc2ccccc2[nH]1	nt	nt	i	56.0	nt	nt
Cc1noc(NS(=O)(=O)c2ccc(NC(=O)Nc3ccc(Cl)c(Cl)c3)cc2)c1C	nt	i	i	i	31	i
C=Cc1c(C)c2cc3[nH]c(cc4nc(cc5nc(cc1[nH]2)C(C)=C5CCC(=O)O)C(CCC(=O)O)=C4C)c(C)c3C=C	i	i	nt	i	43.3!	i
O=C(NC[C@H]1CCCN1c1nccs1)c1c[nH]c2ccccc12	nt	nt	nt	i	nt	nt

From PubChem BioAssay
